Measured values: PubChem BioAssay (NCI)
Compounds without any hit were thinned out: in the full panel of roughly 79,000, 15% have a hit. Values without a mark were called inactive. Active and inactive are the calls of the source. Cut-off read from the data, not from the text of the source: active = growth inhibition above about 70%; inactive = the rest.

Assays:
[1] = NCI Yeast Anticancer Drug Screen. Data for the rad50 strain (AID 155);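 note: 0% = growth of vehicle-only cultures of the same strain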; settings: S. cerevisiae rad50 strain growth inhibition, stronger effect = higher value
Procedure, shortened: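 Yeast carrying a defined DNA repair defect were exposed to test compounds, and growth was compared with vehicle-treated controls to give percent inhibition.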

[2] = NCI Yeast Anticancer Drug Screen. Data for the mec2-1 strain (AID 157); settings: S. cerevisiae mec2-1 strain, stronger effect = higher value
Procedure, shortened: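 Vehicle-treated cultures served as reference for growth inhibition of compound-exposed mec2-1 yeast.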

[3] = NCI Yeast Anticancer Drug Screen. Data for the sgs1 mgt1 strain (AID 161);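 note: 0% = growth of cultures given vehicle only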; settings: S. cerevisiae sgs1 mgt1 strain, stronger effect = higher value
Procedure, shortened: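 Test agents were incubated with a DNA-repair-mutant yeast strain. Growth was then read and compared against vehicle-treated controls.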

[4] = NCI Yeast Anticancer Drug Screen. Data for the cln2 rad14 strain (AID 165);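 note: 0% = growth equal to vehicle treated cultures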; settings: S. cerevisiae cln2 rad14 strain, stronger effect = higher value
Procedure, shortened: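 Each compound was tested on cln2 rad14 yeast. Inhibition of growth was calculated against vehicle-exposed controls.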

[5] = NCI Yeast Anticancer Drug Screen. Data for the bub3 strain (AID 167); settings: S. cerevisiae bub3 mutant strain, stronger effect = higher value
Procedure, shortened: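 Compounds were applied to a genetically altered yeast strain carrying a cell-cycle control defect. Growth inhibition was scored against vehicle-treated controls.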

[6] = NCI Yeast Anticancer Drug Screen. Data for the mlh1 rad18 strain (AID 175); settings: S. cerevisiae mlh1 rad18 strain growth inhibition, stronger effect = higher value
Procedure, shortened: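 Vehicle-treated cultures served as the reference for growth inhibition in a yeast strain carrying DNA damage repair alterations exposed to each compound.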

[7] = at 5.0 µM (retest, dose inferred, filed as 0.5)
[8] = at 50.0 µM (retest, dose inferred, filed as 5.0)

Compound | growth inhibition [1, 7] | growth inhibition [1, 8] | growth inhibition ([1]; at 50.0 µM) | growth inhibition [2, 7] | growth inhibition [2, 8] | growth inhibition ([2]; at 50.0 µM) | growth inhibition [3, 7] | growth inhibition [3, 8] | growth inhibition ([3]; at 50.0 µM) | growth inhibition [4, 7] | growth inhibition [4, 8] | growth inhibition ([4]; at 50.0 µM) | growth inhibition [5, 7] | growth inhibition [5, 8] | growth inhibition ([5]; at 50.0 µM) | growth inhibition [6, 7] | growth inhibition [6, 8] | growth inhibition ([6]; at 50.0 µM)
ON1CCc2c([nH]c3ccccc23)C1c1ccc(Cl)cc1 (centres undefined) | -8% | 93% (active) | 54.5% | -9% | 91% (active) | 34.4% | 1% | 98% (active) | 85.4% (active) | -8% | 88% (active) | 55.7% | -6% | 96% (active) | 40.1% | -2% | 96% (active) | 79.2% (active)
CCCCN(CCC(=O)O)c1ccc(/C=C\c2ccnc3ccccc23)cc1 | 8% | 89% (active) | 94.2% (active) | 6% | 89% (active) | 93.5% (active) | 21% | 90% (active) | 95.6% (active) | 15% | 82% (active) | 88.7% (active) | -2% | 68% | 96.3% (active) | 0% | 89% (active) | 93% (active)
Cc1ccc(S(=O)(=O)OC(C=O)C(O)C(O)COC(c2ccccc2)(c2ccccc2)c2ccccc2)cc1 (centres undefined) | 98% (active) | 98% (active) | 87.8% (active) | 98% (active) | 98% (active) | 84.5% (active) | 95% (active) | 95% (active) | 86.4% (active) | 99% (active) | 99% (active) | 84.8% (active) | 98% (active) | 98% (active) | 88.5% (active) | 99% (active) | 99% (active) | 85.2% (active)
CC(=O)OCC1OC(c2cccc3c2c2ccccc2n3S(=O)(=O)c2ccccc2)C(O)C1O (centres undefined) | 1% | 93% (active) | 17.4% | 1% | 97% (active) | -0.7% | -1% | 97% (active) | 7.15% | 2% | 98% (active) | 1.25% | 0% | 98% (active) | 7.8% | 1% | 98% (active) | 37.9%
Cc1c2ccncc2c(C)c2c1sc1ccccc12 | 83% (active) | 94% (active) | 89.5% (active) | 38% | 96% (active) | 90% (active) | 43% | 94% (active) | 88.8% (active) | 32% | 95% (active) | 88.8% (active) | 55% | 95% (active) | 84.5% (active) | 77% (active) | 91% (active) | 83.3% (active)
Oc1cc(O)c2c(c1)OC(c1ccc(O)c(O)c1)C(OC1(c3cc(O)c(O)c(O)c3)Oc3cc(O)cc(O)c3C(O)C1O)C2 (centres undefined) | -4% | 17% | -3.85% | -5% | -27% | -18.2% | -14% | 6% | -15.9% | -31% | 4% | -9.25% | 8% | -4% | -33.5% | -5% | 12% | 42.5%
O=C(O)c1ccc2ccccc2c1C(=O)c1cccc2ccccc12 | 12% | 12% | 86.8% (active) | 1% | 8% | 83.5% (active) | 0% | 21% | 90.4% (active) | 7% | 9% | 92.1% (active) | 0% | 3% | 83.2% (active) | -5% | 15% | 92.2% (active)
O=C1NC(CSSCC2NC(=O)N(c3ccccc3)C2=O)C(=O)N1c1ccccc1 (centres undefined) | 8% | 94% (active) | 87.9% (active) | 11% | 97% (active) | 58.9% | 16% | 99% (active) | 93.6% (active) | 1% | 90% (active) | 58.1% | 4% | 98% (active) | 55.5% | 8% | 96% (active) | 95.2% (active)
c1ccc([B-](c2ccccc2)(c2ccccc2)c2ccccc2)cc1 | -3% | -6% | 98.2% (active) | -4% | -1% | 95% (active) | 0% | -3% | 98.2% (active) | 4% | -16% | 98.4% (active) | 5% | 2% | 93.3% (active) | 1% | -2% | 98.5% (active)
CCCCNc1ccc(C(=O)OC2CCN(C)CC2)c(Cl)c1 | 99% (active) | 96% (active) | 97% (active) | 99% (active) | 97% (active) | 94.5% (active) | 99% (active) | 98% (active) | 95.9% (active) | 98% (active) | 96% (active) | 84% (active) | 99% (active) | 97% (active) | 96.3% (active) | 99% (active) | 96% (active) | 92.8% (active)
CC(C)CCN(CCC(C)C)C(=S)Nc1ccccc1 | -13% | 87% (active) | 92.7% (active) | 6% | 93% (active) | 89.2% (active) | -20% | 89% (active) | 86.8% (active) | -22% | 89% (active) | 90.8% (active) | -7% | 94% (active) | 92% (active) | -7% | 94% (active) | 92.5% (active)
FC(F)(F)c1ccccc1NC(=S)SCc1ccc2c(c1)OCO2 | 7% | 95% (active) | 98.8% (active) | 8% | 98% (active) | 99% (active) | 1% | 97% (active) | 99% (active) | 2% | 96% (active) | 98% (active) | 3% | 95% (active) | 98.3% (active) | 1% | 96% (active) | 99% (active)
Cc1ccc(C)c(N2C/C(=N\NC(=O)CC#N)C(c3nc4ccccc4s3)C(=O)C2=O)c1 (centres undefined) | 0% | 1% | 7.9% | 0% | 2% | -0.3% | -3% | -3% | -5.2% | -3% | -1% | 12.6% | 33% | 19% | -0.3% | 1% | 1% | 20.9%
